Source: PubChem BioAssay (NCI)
Where “and” joins values, the source holds several entries; their conditions need not be identical. Equal entries are not always repeated. This is part of a sample that, as a whole, favours compounds with a hit. Of some 79,000 tested, about 15% had one in any assay. Calls of active or inactive are those of the source. No stated cut-off is given here; in the data, active means growth inhibition above about 70%; inactive means the rest.

Experiments:
[1] = NCI Yeast Anticancer Drug Screen. Data for the rad50 strain (AID 155);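 further: 0% = growth of vehicle-only cultures of the same strain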; conditions: S. cerevisiae rad50 strain growth inhibition; at 50.0 µM; hits give high values
Method in brief: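 Readout: growth inhibition relative to vehicle-treated cultures. Compound exposure was carried out in a genetically defined yeast strain deficient in DNA damage repair.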

[2] = NCI Yeast Anticancer Drug Screen. Data for the mec2-1 strain (AID 157); conditions: S. cerevisiae mec2-1 strain, at 50.0 µM, hits give high values
Method in brief: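 Readout is yeast growth inhibition, normalised to vehicle-treated controls, in the mec2-1 strain exposed to compound.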

[3] = NCI Yeast Anticancer Drug Screen. Data for the sgs1 mgt1 strain (AID 161);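 further: 0% = growth of cultures given vehicle only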; conditions: S. cerevisiae sgs1 mgt1 strain, at 50.0 µM, hits give high values
Method in brief: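 Percent growth inhibition was derived by comparing compound-exposed mutant yeast with vehicle-exposed cultures. The strain carries alterations in DNA damage repair.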

[4] = NCI Yeast Anticancer Drug Screen. Data for the cln2 rad14 strain (AID 165);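 further: 0% = growth equal to vehicle treated cultures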; conditions: S. cerevisiae cln2 rad14 strain, at 50.0 µM, hits give high values
Method in brief: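 Relative to vehicle controls, growth inhibition of compound-treated cln2 rad14 yeast was recorded.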

[5] = NCI Yeast Anticancer Drug Screen. Data for the bub3 strain (AID 167); conditions: S. cerevisiae bub3 mutant strain, at 50.0 µM, hits give high values
Method in brief: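 Readout: yeast growth inhibition, expressed relative to vehicle-only wells. The test organism is a mutant strain from a panel with lesions in DNA repair or checkpoint genes.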

[6] = NCI Yeast Anticancer Drug Screen. Data for the mlh1 rad18 strain (AID 175); conditions: S. cerevisiae mlh1 rad18 strain growth inhibition; at 50.0 µM; hits give high values
Method in brief: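 Test agents were incubated with a yeast strain of defined genotype (DNA damage repair defect). Inhibition of growth was derived by comparison with vehicle-exposed cultures.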

Measured: growth inhibition

O=C(CN1CCOCC1)c1ccc2ccccc2c1
inactive: [1] 10.1% | [2] 2.05% | [3] 8.4% | [4] -14.4% | [5] 17% | [6] 9.85%

N#CC(C#N)=Cc1ccccc1F
inactive: [1] 15.5% | [2] 7.1% | [3] 12.2% | [4] 15.2% | [5] 10.6% | [6] 12.7%

COC1OC(CN=[N+]=[N-])C2OC12 (stereo unspecified)
inactive: [1] 5.4% | [2] -0.3% | [3] -3.2% | [4] 3.9% | [5] 0.6% | [6] 7.95%

CCC[N+](CCC)(CCC)CCC.[Ni+2].[SH2+]C([SH2+])=Nc1ccccc1.[SH2+]C([SH2+])=Nc1ccccc1
inactive: [1] 24.1% | [2] 18.9% | [3] 9.6% | [4] -20.9% | [5] 4.7% | [6] 30.1%

C/C=C(\CC)C1(C)C(=O)NC(=O)NC1=O
inactive: [1] 7.4% | [2] 7.8% | [3] -5.7% | [4] 6.35% | [5] 1.4% | [6] -4.1%

COc1ccc(CCN(C)C(C)C2C3CC4CC(C3)CC2C4)cc1OC (stereo unspecified)
inactive: [1] 35.5% | [2] 11.3% | [3] 19.2% | [4] -16.4% | [5] -1.1% | [6] 17.9%

CCOP(=O)(OCC)/C(C#N)=C/c1ncc[nH]1
inactive: [1] -36.6% | [2] -23.9% | [3] -48% | [4] 19.7% | [5] 26.2% | [6] -55.4%

CCOP(=O)(CC)C(Cl)(Cl)Cl (stereo unspecified)
inactive: [1] 2.4% | [2] -18.5% | [3] -5.95% | [4] -24.1% | [5] 6.05% | [6] -2.2%

COc1cc2c(cc1OC)[N+]1(C)CCC3OCCC4C[N+]5(C)CCC26C5CC4C3C61 (stereo unspecified)
inactive: [1] 6.15% | [2] 3.45% | [3] 2.75% | [4] -6% | [5] -6.6% | [6] -13.3%

O=P(Oc1ccccc1)(Oc1ccccc1)N(CCCl)CCCl
inactive: [1] 0.2% | [2] 9.55% | [3] -8.35% | [4] -11.9% | [5] -19.2% | [6] -37.6%

[Cl][Ni][Cl].[NH-]C1CCCCC1[NH-].[NH-]C1CCCCC1[NH-] (stereo unspecified)
inactive: [1] -22.9% | [2] -6.45% | [3] 0.85% | [4] -18.6% | [5] 11.8% | [6] -1.85%

O=C1CC2OCC=C3CN4CCC56c7ccccc7N1C5C2C3CC46O (stereo unspecified)
inactive: [1] 25.3% | [2] -21.2% | [3] 6.1% | [4] -1.2% | [5] 30.7% | [6] -62.1%

O=C(O)c1ccc([As](=O)(O)O)cc1
inactive: [1] -16.6% | [2] 4.3% | [3] 17.3% | [4] -35.2% | [5] -18.8% | [6] -4.8%

O=CC(O)C(O)C(O)C(O)COP(=O)(O)Cc1ccccc1 (stereo unspecified)
inactive: [1] -44.9% and 4.75% | [2] -12.2% and -25.2% | [3] -62% and -32.6% | [4] -25.3% and 28.1% | [5] -10.2% and -9.4% | [6] -48% and 7.55%

Cc1nc(N)sc1S(=O)(=O)F
inactive: [1] -41.9% | [2] -29.7% | [3] -21.6% | [4] -14.1% | [5] -29.4% | [6] -5.15%

CN1C(=O)CC(=O)N(C)P1(=O)Oc1ccccc1
inactive: [1] -6% | [2] 3.25% | [3] 14% | [4] -1.6% | [5] -1.7% | [6] 4.15%

CC(=O)NNC(=O)C(Cl)Cl
inactive: [1] 5.45% | [2] -3.75% | [3] 8.45% | [4] 8% | [5] 4.15% | [6] 25.4%

CN(C)CCc1ccccc1
inactive: [1] -15.1% | [2] 2.35% | [3] 13.9% | [4] 20.8% | [5] -2.3% | [6] 11.1%

CCC[CH2][Sn]([CH2]CCN(C)C)([CH2]CCN(C)C)[CH2]CCN(C)C
inactive: [1] 38.5% | [2] 8.4% | [3] 12.8% | [4] 15.2% | [5] -1.95% | [6] 28.2%

OC(c1ccccc1)C(NC1CCCCC1)c1ccccc1 (stereo unspecified)
inactive: [1] -4.5% | [2] -18.6% | [3] -0.75% | [4] -24.2% | [5] -6.3% | [6] -56%

Cn1c(O)c(C=N)c(=O)n(C)c1=O
inactive: [1] 15.1% | [2] 5.4% | [3] -2.6% | [4] 7.45% | [5] 0.8% | [6] 4.7%

CC(C)([N+](=O)[O-])S(=O)O
inactive: [1] -9.15% | [2] -14.2% | [3] -22% | [4] -1.05% | [5] -5.4% | [6] -0.65%

CCC1(C(C)c2ccccc2)C(=O)NC(=O)NC1=O (stereo unspecified)
inactive: [1] 0% | [2] 6.1% | [3] 1.8% | [4] 46.1% | [5] 16.6% | [6] -3.55%

CCC(Cl)COP(=O)(OCC(Cl)CC)O/C(C)=C(\C)OP(=S)(OCC(Cl)CC)OCC(Cl)CC (stereo unspecified)
active: [1] 86.5% | [2] 93.2% | [3] 93.8% | [4] 99.2% | [5] 98.8% | [6] 96.8%

O=C([O-])Cc1ccccc1.O=[N+]([O-])O.[Co+3].[NH2-].[NH2-].[NH2-].[NH2-].[NH2-]
inactive: [1] 13.1% | [2] 12.5% | [3] 21.3% | [4] 11.9% | [5] 14.8% | [6] -5.9%

Nc1[nH]c(=S)[nH]c(=O)c1Cn1ccnc1
inactive: [1] -20.4% | [2] 0.8% | [3] -23.4% | [4] -17.1% | [5] -11.2% | [6] -33.8%

O=C(O)c1ccccc1S
inactive: [1] 7.1% and 0.05% | [2] -7.6% and -15.2% | [3] 9.95% and -8.35% | [4] 18.9% and -22.2% | [5] -1.75% and 5.25% | [6] 2.75% and 11.5%

OC(CN(C1CCCCC1)C1CCCCC1)c1ccc(Cl)c(Cl)c1 (stereo unspecified)
inactive: [1] -3.1% | [2] -30.9% | [3] -14.4% | [4] -36% | [5] 35.4% | [6] -28.2%

C1=C\CCC2SC2CC/1 (stereo unspecified)
inactive: [1] 2.1% | [2] -16.9% | [3] -5.95% | [4] -14.6% | [5] 12.4% | [6] -7.5%

C[N+](C)(C)CCNP(=O)(Oc1ccccc1)c1ccccc1 (stereo unspecified)
inactive: [1] 4.15% | [2] 5.55% | [3] -22.5% | [4] 1.35% | [5] -1.55% | [6] 21.6%

O=CNNC(=O)C(Cl)Cl
inactive: [1] 4.25% | [2] -11.9% | [3] -10.1% | [4] -31.3% | [5] -3.45% | [6] 8.9%

CP(C)C.[Ag][I]
inactive: [1] -26.4% | [2] -7.85% | [3] -0.15% | [4] -41.2% | [5] -9.3% | [6] -2.4%

CN1C2C=CC1c1c(C3=NC(C)(C)CO3)cccc12 (stereo unspecified)
inactive: [1] -8.15% | [2] -8.05% | [3] -7.95% | [4] -36% | [5] 6.85% | [6] 2.6%

O=C1OP2(c3ccccc3)(OC(=O)c3ccccc32)c2ccccc21
inactive: [1] 18.6% | [2] 16.2% | [3] 20.4% | [4] -20.3% | [5] -18.5% | [6] 14.3%

CC1=CC(=O)C=CC1=O
inactive: [1] 39.1% | [2] 52.3% | [3] 28.9% | [4] 12.4% | [5] 11.3% | [6] 55.4%

O=c1[nH]c(=S)[nH]c(O)c1/C=C1\C=CC=N1
inactive: [1] -22.9% | [2] -3.95% | [3] -3.45% | [4] 1.85% | [5] 3.3% | [6] -14.1%

CC1OC(O[C@H]2C[C@@H](O)[C@]3(CO)[C@H]4[C@H](O)C[C@]5(C)[C@@H](C6=CC(=O)OC6)CC[C@]5(O)[C@@H]4CC[C@]3(O)C2)C(O)C(O)C1O (stereo partly specified)
inactive: [1] -6.7% | [2] 1.15% | [3] 5.05% | [4] 20.9% | [5] -1.2% | [6] -47.5%

Cc1cc2n[se]nc2cc1C
inactive: [1] 18.3% | [2] -9.15% | [3] 20.6% | [4] 6.3% | [5] -6.65% | [6] 21.7%

CC(Br)([N+](=O)[O-])[N+](=O)[O-]
inactive: [1] 14.6% | [2] 25.8% | [3] 13.9% | [4] 39.6% | [5] 5.4% | [6] 2.8%

Cc1cc(Cl)ccc1N
inactive: [1] 32.4% | [2] 6.1% | [3] 0.65% | [4] 12.2% | [5] 24.4% | [6] 21.4%

CC(=O)NN=C(N)N
inactive: [1] 3.15% and -2% | [2] -1.5% and 2.75% | [3] -0.55% and 11.7% | [4] -29.9% and -24.1% | [5] -6.75% and -10.2% | [6] 14.1% and 5.9%

O=c1[nH]c(O)c(N=Nc2ccc([N+](=O)[O-])cc2[N+](=O)[O-])c(=O)[nH]1
inactive: [1] 14.7% | [2] 15.4% | [3] 22.2% | [4] 14.7% | [5] -11.7% | [6] 7.35%

CCCCc1ccc(N=C(N)N)cc1
inactive: [1] 25.6% | [2] 9.35% | [3] 19.4% | [4] 8.3% | [5] 12.2% | [6] -1.95%

CC1(C)N=C(N)N=C(N)N1c1ccc(CCCCc2ccc(S(=O)(=O)F)c(Cl)c2)c(Cl)c1
active: [1] 99.2% | [2] 99.5% | [3] 99.4% | [4] 99.2% | [5] 99.3% | [6] 99.3%

CCN1CC2(C)CCC(OC)C34C5CC6CCC(O)(C5C(=O)O6)C(C(O)C23)C14 (stereo unspecified)
inactive: [1] -9.45% | [2] -44% | [3] 2% | [4] -0.5% | [5] -34.1% | [6] -57.7%

COP(=O)(OC)/C(C#N)=C/c1ccco1
inactive: [1] -35.3% | [2] -29.1% | [3] -46.5% | [4] -27.8% | [5] -42.6% | [6] -41.1%
